In all, about 330,000 compounds went through this assay and about 4,100 (1.2%) were called active. Shown is part of a subset that was picked to be rich in actives. Unmarked numbers belong to inactive results. No stated cut-off is given here; in the data, active means inhibition above about 50%; inactive means the rest.

The target in the experiment is Sentrin-specific protease 8 (Homo sapiens) (UniProt Q96LD8). In words: blockers of human SENP8 peptidase activity – biochemical, luminescence, primary screen (AID 2540). As to conditions: purified SENP8, Z-RLRGG-aminoluciferin cleavage, at 10 µM, active compounds read high.
Sequence of Sentrin-specific protease 8 (Homo sapiens) (Q96LD8 whole entry, looked up): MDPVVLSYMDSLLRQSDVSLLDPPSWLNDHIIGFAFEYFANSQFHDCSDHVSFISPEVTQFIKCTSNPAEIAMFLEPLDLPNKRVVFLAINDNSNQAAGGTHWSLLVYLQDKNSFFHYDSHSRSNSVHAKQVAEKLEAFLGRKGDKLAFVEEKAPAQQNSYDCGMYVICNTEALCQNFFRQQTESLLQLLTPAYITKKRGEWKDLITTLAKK
On to `Cc1ccc2cc(/C=N/Nc3ccc(C(=O)O)cc3)c(Cl)nc2c1`, for which the inhibition was -3.31%.
As for `N#C/C(=C\c1cccnc1)C(=O)Nc1ccc(SC(F)F)cc1`, the figure is 7.81%; as for `O=S1(=O)CC/C(=N\Nc2ccc(F)cc2)c2ccsc21`, -11.5%; as for `O=C(Nc1ccc2c(c1)CCC2)c1ccc(Br)s1`, 61.5% (active).
On to `O=C1C2CCCN2C(=O)N1CCCCN1CCN(c2cccc(C(F)(F)F)c2)CC1` (stereo unspecified), for which the inhibition is 11.4%.
Next, `CCOc1nnc(C)c2c(C)n(-c3cccc(Cl)c3)nc12`: 8.66%.
On to `COc1ccc(C2C3=C(OC(C)=O)c4ccccc4C3=Nc3c2c(=O)n(C)c(=O)n3C)cc1` (stereo unspecified), for which the inhibition is 7.93%.
As for `CCN(CC)C(=O)CSc1ncnc2c1cnn2-c1ccccc1`, the figure is 2.66%; as for `COc1ccc(/C=C2\SC(=O)N(CCC(=O)NCCCn3ccnc3)C2=O)cc1`, -11.9%; as for `Cc1ccsc1C(=O)N/N=C/c1ccc([N+](=O)[O-])cc1`, 73.3% (active).
As for `COc1ccc2c(c1)C=CC1(O2)N(CCO)c2ccccc2C1(C)C` (stereo unspecified), the figure is 0.788%; as for `Cc1nn(C)cc1N1C(=O)c2cccc3c(N)ccc(c23)C1=O`, 0.391%.
Next, `COCc1nnc(NC(=O)c2ccc3c(c2)OCO3)s1`: 0.871%.
In the case of `CC/C(Cc1ccccc1)=N/NC(=O)CCn1nnc2ccccc21`, the inhibition is 2.91%.
Next, `NC(=O)CC[C@@H]1NC(=O)[C@@H]2CCCN2C(=O)c2cc([N+](=O)[O-])cc(F)c2NCCC[C@@H](C(N)=O)NC1=O`: -2.54%; `COc1ccccc1NC(=O)COC(=O)CNC(=O)C1CCCCC1`: 8.04%; `CC(C)CCNC(=O)c1ccc2c(Cl)c3c(nc2c1)CCC3`: 81.1% (active).
As for `COc1cc(C(=O)NCC2(c3ccccc3)CCCC2)ccc1OC(C)C`, the figure is 1.28%; as for `O=C(C[C@@H]1C/C=C\CCC(=O)OC[C@@H]2CCCN2C1=O)NCCO`, -14.7%; as for `C/C(=N/OC(=O)c1cccc(C(F)(F)F)c1)c1cnccn1`, -12.8%.
With `O=C(O)Cc1ccc(NC(=O)Nc2cccc3ccccc23)cc1`, the inhibition is -11%.
Next, `COc1ccc(CNC(=O)Cc2ccc(-c3ccccc3)cc2)cc1OC`: -1.75%; `O=C(Nc1ccc(N2CCOCC2)cc1)c1cccc(S(=O)(=O)N2CCOCC2)c1`: -6.21%.
Next, `COc1ccc(-n2nnnc2CNC(=O)c2ccc3ccccc3c2)cc1`: -10.6%; `CCN(Cc1ccccc1)C(=O)CN1C(=S)NC(C)(C)CC1C` (stereo unspecified): -3.88%.
Next, `Cc1ccc(Nc2nc(Cl)c(C=O)s2)cc1`: 67.8% (active).
Turning to `CC(C)CCN(C(=O)c1csnn1)C(C(=O)NC1CCCC1)c1ccccc1` (stereo unspecified), the inhibition is -0.251%.
As for `O=C(/C=C/c1ccco1)NC(=S)Nc1ccccc1Br`, the figure is -6.97%.
Next, `O=C(Nc1ccc(C(=O)O)c(O)c1)c1ccccc1`: 76.3% (active); `CC(OC(=O)CNC(=O)c1cccc(F)c1)C(=O)NC1CCCCC1C` (stereo unspecified): -11.2%; `C=CCNC(=S)N1CCN(CCN=Cc2c(C)[nH]n(-c3ccc([N+](=O)[O-])cc3)c2=O)CC1`: 61.4% (active).
Regarding `CCCn1c(CCNc2nc(-c3ccc(OC)cc3)cs2)nc2ccccc21`, the inhibition is 1.24%.
Next, `COc1ccc(CNC(=O)COC(=O)c2c(C)nn(-c3ccccc3)c2C)cc1OC`: -2.1%.
With `Cc1cccc(NS(=O)(=O)c2ccc(C)c(C(=O)NCC(c3ccccc3)N(C)C)c2)c1` (stereo unspecified), the inhibition was 8.98%.
In the case of `CC(C)N(C(=O)Cn1cc(S(=O)(=O)CC(=O)N2CCOCC2)c2ccccc21)C(C)C`, the inhibition was -2.24%.
As to `O=C(Nc1ccn(Cc2ccccc2)n1)c1n[nH]c([N+](=O)[O-])c1Cl`, the inhibition was 97.2% (active).
Regarding `COc1cccc(-c2nnc(SCCOc3ccc4c(C)cc(=O)oc4c3)o2)c1`, the inhibition is 1.03%.
Next, `CCOc1c2ccc(C(=O)NC3CCCc4ccccc43)cc2nn1CC` (stereo unspecified): -8.27%; `O=C(OC1CCOC1=O)c1ccc(-c2nc3ccccc3s2)s1` (stereo unspecified): 93.9% (active); `C=CCN(c1ccc(C(=O)Nc2cc(C)cc(C)c2)cc1)S(C)(=O)=O`: 3.93%.
As for `O=C(Nc1nnc(C2COc3ccccc3O2)o1)c1ccc(F)cc1` (stereo unspecified), the figure is -17.2%.
Next, `Cc1cc(C(=O)N/N=C\C(Br)=C\c2ccccc2)c(C)o1`: 38.8%; `Cc1c(O)c(C)c2c(c1O)C(=O)C[C@@H](c1ccccc1)O2`: 6.05%.
As to `COC(=O)CNC(c1ccccc1Cl)c1cc(Br)ccc1NC(=O)CCN1CCOCC1` (stereo unspecified), the inhibition was -4.92%.
Next, `COc1cc(/C=C(\C#N)c2nc3c(s2)CC(C)CC3)ccc1O` (stereo unspecified): -4.73%; `O=C(NC(=S)N1CCCCC1c1cccnc1)c1ccccc1` (stereo unspecified): -8.93%; `CCOC(=O)/C(=C\c1ccc([N+](=O)[O-])cc1)C(=O)c1cc(C(C)=O)c(Nc2ccccc2)s1`: 6.19%.
As to `Cc1cccc(/C(N)=N/OC(=O)c2ccccc2Cl)c1`, the inhibition was 94.7% (active).
Next, `COc1cc(C(=O)OCc2ccc([N+](=O)[O-])cc2)cc(OC)c1OC`: 15.6%; `O=C(NCCc1ccc(Cl)cc1Cl)c1cc([N+](=O)[O-])c[nH]c1=O`: 4.55%; `CC1CC(C)CN(CCC(=O)Nc2ccc3c(c2)CCC3)C1` (stereo unspecified): 7.63%.
On to `CCOc1ccccc1OCCCNCc1ccccc1`, for which the inhibition is -6.65%.
As for `CN(C)C(=O)c1ccc(NC(=O)COC(=O)c2cc3c(s2)CCCCC3)cc1`, the figure is -5.57%; as for `O=c1c(-c2ccccc2)cnc2n1CCS2`, 6.64%.
Next, `COc1ccc(N(CC(=O)NCCSCc2cccc(Cl)c2)S(C)(=O)=O)cc1`: 4.81%; `COc1cccc(C(=O)Nc2ccc(N3CCCC3)cc2)c1`: 96.4% (active).
For the compound `O=C(Nc1ccc(F)cc1)c1cc2c(s1)CCCC2`, the inhibition was 90.8% (active).
As to `Cc1c(CCO)c(=O)[nH]n1C(=O)c1c(F)cccc1F`, the inhibition is 13.4%.
Next, `O=C(NCC(=O)N1CCN(c2ccccc2O)CC1)c1ccc2ccccc2c1`: -4.96%; `CC12CCC(=O)N1C(C(=O)Nc1ccc(F)c(F)c1F)CS2` (stereo unspecified): -5.83%; `O=C1CC(c2ccccc2)=NN1c1ccc([N+](=O)[O-])cc1`: 81.8% (active).
Regarding `CCN1C(=O)c2cccc3c(S(=O)(=O)Nc4ccccc4O)ccc1c23`, the inhibition is 6.13%.
Turning to `O=C1/C(=C/c2cccs2)CCC1C1CCCC1` (stereo unspecified), the inhibition is 80.6% (active).
As for `CC(C)(C)SCCNC(=O)c1cccc([N+](=O)[O-])c1`, the figure is -0.846%; as for `COc1ccccc1CCNC(=O)C1CCN(C(=O)/C=C/c2ccccc2)CC1`, -12.7%; as for `CCCNC(=O)COc1coc(CN2CCN(Cc3ccccc3)CC2)cc1=O`, -2.92%.
For the compound `CCCC(C(=O)n1nc(C)cc1C)C(NS(=O)(=O)c1ccc(C)cc1)c1ccccc1` (stereo unspecified), the inhibition is -2.3%.
Next, `O=C(CCC(=O)c1cccs1)Nc1nc2ccccc2s1`: -9.74%; `COc1ccc(S(=O)(=O)Nc2ccc(F)cc2)c(C)c1C`: 3.56%.
As for `O=C(CNCc1ccco1)Nc1cc(S(=O)(=O)N2CCOCC2)ccc1N1CCCC1`, the figure is -6.3%; as for `O=C(COC(=O)c1cccnc1Cl)Nc1ccc(S(=O)(=O)N2CCOCC2)cc1`, -1.74%.
Next, `NC(=O)c1ccc(Nc2ccc3nonc3c2[N+](=O)[O-])cc1`: 2.67%; `COc1ccc(N=C(C)c2sc3ccccc3c2O)cc1`: 74% (active); `COc1ccc(C(=O)O/N=C(\N)c2ccccn2)cc1[N+](=O)[O-]`: -12%.
As to `CCc1ccc(NC(=O)C(=O)NNC(=O)c2cccs2)cc1`, the inhibition was 69.7% (active).
Next, `COc1ccc(/C=N/NC(=O)c2cc(-c3cccc(C)c3)nc3ccccc23)cc1O`: 10.3%; `Cc1ccc(N(Cc2ccccc2O)C(=O)c2ccccc2F)cc1`: 9.54%; `Cc1cccc(NS(=O)(=O)c2ccc(C)c(C(N)=O)c2)c1`: 0.196%.
As for `CCC1(CC)NC(=O)N(Cc2nc3ccccc3s2)C1=O`, the figure is -5%.
Next, `Cc1ccc2sc(NNC(=O)c3ccc4c(c3)OCCO4)nc2c1C`: -5.8%; `COc1ccccc1CNC(=O)[C@@H]1CCCN1C(=O)[C@@H]1Cc2ccccc2CN1C(=O)OC(C)(C)C`: -1.1%.
Regarding `Cc1ccccc1Nc1nc(N)nc(COC(=O)CCC(=O)c2ccc(F)cc2)n1`, the inhibition is -5.5%.
Next, `CC1(C)C/C(=N/Nc2ccc([N+](=O)[O-])cc2[N+](=O)[O-])C(C)(C)O1`: -5.03%; `CN1C(=O)CC(c2ccccc2)C1=O` (stereo unspecified): 1.07%.
Next, `Cc1cccc(Nc2nc(-c3ccccc3)cs2)n1`: 81.3% (active); `COc1ccccc1OCc1nc2ccccc2s1`: 94.1% (active); `COc1ccc(C)cc1NC(=O)CSc1nnc2ccc(-c3ccccn3)nn12`: 4.77%.
Regarding `COc1ccc(CCNC(=O)CCn2c(=O)c3ccccc3n(CC(=O)NCC3CCCO3)c2=O)cc1OC` (stereo unspecified), the inhibition was -9.64%.
Next, `CNC(C)C#Cc1ccc2sc3cc(OC)c(OC)cc3c(=O)c2c1` (stereo unspecified): 70.5% (active); `Cc1ccc(CNC(=O)CCNS(=O)(=O)c2ccc(Br)s2)cc1`: -3.11%.
With `COc1ccc(NC(=O)CNc2cc(S(=O)(=O)N3CCOCC3)ccc2N2CCOCC2)c(OC)c1`, the inhibition was 7.93%.
As for `Cc1ccc(/C=N/NC(=O)c2cc3ccccc3cc2O)o1`, the figure is 55.8% (active); as for `O=C(CSC(=S)N1CCOCC1)c1cc(Br)cc(Br)c1O`, -4.17%; as for `Cc1ccc(NC(=O)CN(C)C(=O)c2ccc(Cl)c(S(=O)(=O)NCc3ccco3)c2)cc1`, -1.14%.
Next, `Cc1cccnc1CCNC(=O)C1CCC(=O)N(Cc2cccc(F)c2)C1` (stereo unspecified): -1.77%; `COc1ccc(CCc2nc(-c3cccs3)no2)cc1`: -14.5%.

What is called inhibition is the change of the read-out against control, counted positive when it falls.
